Reference: PubChem BioAssay (Tox21)
Inconclusive results are not listed. Activity calls are given as the source filed them. Calls come from the whole dose curve; as a rule, active = well fitted curve in the direction sought with a large enough effect in the repeat runs; inconclusive = weak or mixed curves; inactive = no such curve, though single readings can be large; an effect the other way counts as inactive or inconclusive.

How the values were obtained:
[1] = qHTS RealTime-Glo MT Cell Viability Assay in HEK293 cells - 0 hour (AID 1224880); note: top concentration of the series differs between compounds; nearly all actives have a fitted effect of over 45% in size
Procedure, shortened: (§1)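 Real-time viability in HEK293: signal arises when living cells convert a prosubstrate for NanoLuc in the medium, so luminescence tracks viable cell number. Compound (23 nL, DMSO) added 5 h post-seeding; kinetic reads at 0–40 h, 37 C.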

[2] = A CellTox Green Cytotoxicity Assay to monitor cytotoxicity in HEK293 cells - 32 hour (AID 1224881); note: nearly all actives have a fitted effect of over 40% in size
Procedure, shortened: (§2)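 Cells (HEK293, 600/well) and dye reagent are dispensed together. After 5 h at 37 C, 23 nL compound is pinned in. Plates stay at 37 C for 40 h with fluorescence read at 0h, 8h, 16h, 24h, 32h and 40h.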

[3] = A CellTox Green Cytotoxicity Assay to monitor cytotoxicity in HepG2 cells - 0 hour (AID 1224882); note: nearly all actives have a fitted effect of over 35% in size
Procedure, shortened: (§3)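 Cells and non-lytic dye reagent are dispensed together (600 HepG2 cells/well) and incubated 5 h before DMSO compound transfer. Kinetic fluorescence is then recorded in the same wells during 40 h at 37 C.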

[4] = A CellTox Green Cytotoxicity Assay to monitor cytotoxicity in HepG2 cells - 32 hour (AID 1224883); note: nearly all actives have a fitted effect of over 50% in size
Procedure, shortened: as §3

[5] = A CellTox Green Cytotoxicity Assay to monitor cytotoxicity in HEK293 cells - 8 hour (AID 1224884); note: nearly all actives have a fitted effect of over 35% in size
Procedure, shortened: as §2

[6] = qHTS RealTime-Glo MT Cell Viability Assay in HepG2 cells - 16 hour (AID 1224885); note: nearly all actives have a fitted effect of over 50% in size
Procedure, shortened: (§4)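 Tox21 10K library screened in qHTS format on HepG2 cells carrying RealTime-Glo reagents. Compounds were added after a 5 h preincubation, and the luminescent signal from continuous culture was measured repeatedly during 40 h treatment.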

[7] = qHTS RealTime-Glo MT Cell Viability Assay in HEK293 cells - 24 hour (AID 1224886); note: nearly all actives have a fitted effect of over 50% in size; note: potency is the fitted concentration of half-maximal effect; for activity change, negative = cytotoxicity: top concentration of the series differs between compounds
Procedure, shortened: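 Luminescence generated by NanoLuc from substrate produced by living HEK293 cells served as the viability signal. Each value reflects the reading at its stated time point during continuous 40 h compound exposure at 37 C.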

[8] = qHTS RealTime-Glo MT Cell Viability Assay in HEK293 cells - 8 hour (AID 1224887); note: nearly all actives have a fitted effect of over 50% in size; note: potency is the fitted concentration of half-maximal effect; for activity change, negative = cytotoxicity: top concentration of the series differs between compounds
Procedure, shortened: as §1

[9] = A CellTox Green Cytotoxicity Assay to monitor cytotoxicity in HEK293 cells - 16 hour (AID 1224888); note: nearly all actives have a fitted effect of over 35% in size
Procedure, shortened: as §2

[10] = qHTS RealTime-Glo MT Cell Viability Assay in HepG2 cells - 0 hour (AID 1224889); note: nearly all actives have a fitted effect of over 50% in size
Procedure, shortened: as §4
% is set by controls: 0 for no effect and ±100 for the full control effect.

COc1cc(C)ccc1C(C)C
inactive: outcome [1] | Potency [2] | Potency [3] | Potency [4] | Potency [5] | outcome [6] | Potency [7] | Potency [8] | Potency [9]

Cc1nc(-c2ccccn2)ncc1C(=O)Nn1cc(C)c2cc(F)ccc21
inactive: outcome [1] | Potency [2] | Potency [3] | Potency [4] | Potency [5] | outcome [6] | Potency [9] | Potency [10]
active: Potency [7] 1550 nM | Potency [8] 1950 nM

O=C(O[C@@H](C(=O)O)[C@@H](OC(=O)c1ccccc1)C(=O)O)c1ccccc1
inactive: outcome [1] | Potency [2] | Potency [3] | Potency [4] | Potency [5] | outcome [6] | Potency [7] | Potency [8] | Potency [9] | Potency [10]

CCC(=O)O[C@]1(C(=O)SCF)[C@H](C)C[C@H]2[C@@H]3C[C@H](F)C4=CC(=O)C=C[C@]4(C)[C@@]3(F)[C@@H](O)C[C@@]21C
inactive: outcome [1] | Potency [2] | Potency [3] | Potency [4] | Potency [5] | outcome [6] | Potency [7] | Potency [8] | Potency [9]

FC(F)(F)C(Cl)(Cl)Cl
inactive: outcome [1] | Potency [2] | Potency [3] | Potency [4] | Potency [5] | outcome [6] | Potency [7] | Potency [8] | Potency [9]

CCCNC(C)C(=O)Nc1c(C)csc1C(=O)OC (stereo not given)
inactive: outcome [1] | Potency [2] | Potency [3] | Potency [4] | Potency [5] | outcome [6] | Potency [7] | Potency [8] | Potency [9] | Potency [10]

CC(C)=CCCC(C)CCOC=O (stereo not given)
inactive: outcome [1] | Potency [2] | Potency [3] | Potency [4] | Potency [5] | outcome [6] | Potency [7] | Potency [8] | Potency [9] | Potency [10]

C[C@]12C(=O)OC(=O)[C@H]1[C@H]1C=C[C@@H]2C1
inactive: outcome [1] | Potency [2] | Potency [3] | Potency [4] | Potency [5] | outcome [6] | Potency [7] | Potency [8] | Potency [9] | Potency [10]

CCOc1ccc(OCC)c(Cl)c1
inactive: outcome [1] | Potency [2] | Potency [3] | Potency [4] | Potency [5] | outcome [6] | Potency [7] | Potency [8] | Potency [9] | Potency [10]

CC1=C(O)C(=O)OC1C (stereo not given)
inactive: outcome [1] | Potency [2] | Potency [3] | Potency [4] | Potency [5] | outcome [6] | Potency [7] | Potency [8] | Potency [9] | Potency [10]

CO[C@@]1(NC(=O)CSCC#N)C(=O)N2C(C(=O)O)=C(CSc3nnnn3C)CS[C@@H]21
inactive: outcome [1] | Potency [2] | Potency [3] | Potency [4] | Potency [5] | outcome [6] | Potency [7] | Potency [8] | Potency [9] | Potency [10]

CC(C)C(=O)OC/C=C/c1ccccc1
inactive: outcome [1] | Potency [2] | Potency [3] | Potency [4] | Potency [5] | outcome [6] | Potency [7] | Potency [8] | Potency [9]

CCNCCO
inactive: outcome [1] | Potency [2] | Potency [3] | Potency [4] | Potency [5] | outcome [6] | Potency [7] | Potency [8] | Potency [9] | Potency [10]

CC(=O)N(CC(O)CN(C(C)=O)c1c(I)c(C(=O)NCC(O)CO)c(I)c(C(=O)NCC(O)CO)c1I)c1c(I)c(C(=O)NCC(O)CO)c(I)c(C(=O)NCC(O)CO)c1I (stereo not given)
inactive: outcome [1] | Potency [2] | Potency [3] | Potency [4] | Potency [5] | outcome [6] | Potency [7] | Potency [8] | Potency [9]

O=C(O)C(=O)Cc1c[nH]c2ccccc12
inactive: outcome [1] | Potency [2] | Potency [3] | Potency [4] | Potency [5] | outcome [6] | Potency [7] | Potency [8] | Potency [9]

C=CCCC=C
inactive: outcome [1] | Potency [2] | Potency [3] | Potency [4] | Potency [5] | outcome [6] | Potency [7] | Potency [8] | Potency [9] | Potency [10]

CCCCC(=O)O[C@]1(C(=O)CO)[C@H](C)C[C@H]2[C@@H]3CCC4=CC(=O)C=C[C@]4(C)[C@@]3(F)[C@@H](O)C[C@@]21C
inactive: outcome [1] | Potency [2] | Potency [3] | Potency [4] | Potency [5] | outcome [6] | Potency [7] | Potency [8] | Potency [9]

COc1ccccc1OCC(O)COC(N)=O (stereo not given)
inactive: outcome [1] | Potency [2] | Potency [3] | Potency [4] | Potency [5] | outcome [6] | Potency [7] | Potency [8] | Potency [9]

CC(C)C[C@H](NC(=O)OCC1c2ccccc2-c2ccccc21)C(=O)O
inactive: outcome [1] | Potency [2] | Potency [3] | Potency [4] | Potency [5] | outcome [6] | Potency [7] | Potency [8] | Potency [9]

CN1CCN(c2c(F)cc3c(=O)c(C(=O)O)cn4c3c2SCC4)CC1
inactive: outcome [1] | Potency [2] | Potency [3] | Potency [4] | Potency [5] | outcome [6] | Potency [7] | Potency [8] | Potency [9] | Potency [10]

FC(F)(F)c1ccccc1
inactive: outcome [1] | Potency [2] | Potency [3] | Potency [4] | Potency [5] | outcome [6] | Potency [7] | Potency [8] | Potency [9] | Potency [10]

CCCCN1C[C@H](O)[C@@H](O)[C@H](O)[C@H]1CO
inactive: outcome [1] | Potency [2] | Potency [3] | Potency [4] | Potency [5] | outcome [6] | Potency [7] | Potency [8] | Potency [9] | Potency [10]

Cc1ccc([N+](=O)[O-])c(N)c1
inactive: outcome [1] | Potency [2] | Potency [3] | Potency [4] | Potency [5] | outcome [6] | Potency [7] | Potency [8] | Potency [9] | Potency [10]

O=C(O)c1ccccc1Nc1cc(Cl)ccc1C(=O)O
inactive: activity change, negative = cytotoxicity [1] -6.06% [at 15.8 µM] | cytotoxicity increase [2] -11.6% [at 15.8 µM] | cytotoxicity [3] -1.43% [at 15.8 µM] | cytotoxicity increase [4] 20.7% [at 15.8 µM] | cytotoxicity increase [5] -18.6% [at 15.8 µM] | activity change, negative = cytotoxic [6] 0.467% [at 15.8 µM] | activity change, negative = cytotoxicity [7] 7.65% [at 15.8 µM] | activity change, negative = cytotoxicity [8] -4.99% [at 15.8 µM] | activity change [9] -3.78% [at 15.8 µM, active compounds read high]
